KB-V1 cytotox: KB-V1 MDR subline cytotoxicity | 3.4% of 400,000 active | Potency, µM (doses to about 46.1 µM), usual class: cytotoxic | KB-V1 MDR cells viability, CellTiter-Glo, 72 h; further: nearly all actives have a fitted effect of over 60% in size
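Drug-selected KB-V1 cells, grown in DMEM lacking phenol red with 10% FBS, receive compound titrations; after three days at 37 degrees C, surviving cell ATP is quantified by CellTiter-Glo luminescence and responses normalized and curve-fitted.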
HT1080 IDH1KD tx: kills HT-1080 cells with IDH1 knockdown; HT-1080 IDH1 knockdown viability, ATP luminescence, 48 h; 2% of 360,000 active; Potency, µM (highest dose often 46.1 µM), actives largely listed as cytotoxic; AID 686971
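Using the IDH1-knockdown HT-1080 line run in the same batch and compound series as the NT line, viability after 48 h at 37 °C was determined by CellTiter-Glo luminescence and expressed as % activity.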
HT1080-NT tox: kills 2HG-producing HT-1080-NT fibrosarcoma cells; 1.6% of 360,000 active; AID 686970; Potency, µM (doses to about 46.1 µM), actives largely listed as cytotoxic; HT-1080-NT fibrosarcoma viability, CellTiter-Glo ATP luminescence, 48 h;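 further: NT is the 2HG producing partner of a matched IDH1 knockdown line; nearly all actives have a fitted effect of over 55% in size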
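A 48-hour cytotoxicity screen used HT-1080-NT cells plated 2 hours before compound delivery. ATP-based CellTiter-Glo luminescence measured viability, normalized to DMSO and no-cell controls.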
KB-3-1 tox: KB-3-1 parental cell cytotoxicity; Potency, µM (titrated, usually from 46.1 µM), most hits filed as cytotoxic; KB-3-1 viability, CellTiter-Glo ATP luminescence, 72 h; 1.4% of 400,000 active; further: nearly all actives have a fitted effect of over 60% in size
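Cells are dispensed, compounds pinned in, plates held at 37 °C for 72 h, then CellTiter-Glo is added and luminescence read after 10 minutes. Cell line: parental KB-3-1 in phenol-red-free DMEM, 10% FBS.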
Hits are given with their value; . = inactive; ? = inconclusive; / = no result given; [ ] = another dose, or the depositor's remark. Rows were chosen to be rich in hits. Some 5.7% of all compounds tested hit in one or more screens of this group. The call rests on the fitted dose curve; in most records, active means well fitted curve in the direction sought with a large enough effect; inconclusive means small, poorly fitted or top-dose-only effect, or another doubt; inactive means no such curve, though single readings can be large; an effect the other way counts as inactive or inconclusive.

SMILES	KB-V1 cytotox	HT1080 IDH1KD tx	HT1080-NT tox	KB-3-1 tox
CC(C)[C@H](NC(=O)c1ccc(F)cc1)C(=O)NC1=NCCS1	.	.	.	.
COC(=O)c1ccc(OCC2c3cc(OC)c(OC)cc3CCN2C(=O)Cc2ccccc2)cc1 (configuration not stated)	.	/	/	.
C=CCOC(=O)C1=C(C)NC(SCC(=O)Nc2ccc(C)c(Cl)c2)=C(C#N)C1c1ccco1 (configuration not stated)	.	16µM	18µM	.
Cc1cc(C(=O)COC(=O)Cc2n[nH]c(=O)c3ccccc23)c(C)n1-c1ccc2c(c1)OCO2	?	.	.	.
Cc1cccc(CN2CCc3c(OCC(=O)N4CCCc5ccccc54)cccc3C2=O)c1	?	?	?	16µM
O=C(CSc1ccc2nnc(CCNS(=O)(=O)c3ccccc3)n2n1)Nc1ccccc1C(F)(F)F	.	/	/	.
COc1ccc(CN2C(=O)C(C)Nc3ncnc(N4CCc5ccccc5C4)c32)cc1 (configuration not stated)	?	2.3µM	2.1µM	2.3µM
CC(C)C[C@@H]1CN(CCCC[C@H]2CNC(=O)C(=O)N2CCC2CCCCC2)C(=O)C(=O)N1CCC1CCCCC1	.	.	.	?
O=C(CN1C(=O)COc2ccc(S(=O)(=O)NC3CCCC3)cc21)NCc1ccc(Cl)cc1	.	/	/	.
COc1ccccc1OCc1ccc(C(=O)Nc2ccncc2)o1	?	?	.	23µM
CCNc1nc2c(c(=O)[nH]c(=O)n2C)n1CC(C)C	.	.	.	?
C=CC(=O)N1C/C(=C/c2ccccc2)C(=O)/C(=C\c2ccccc2)C1	?	4.11µM	.	4.11µM
COc1ccc(C(CNC(=O)c2sccc2C)N2CCOCC2)cc1 (configuration not stated)	.	.	.	.
COC(=O)c1cc(Cc2ccc(N)c(C(=O)OC)c2)ccc1N	21µM	.	.	?
COC(=O)c1[nH]c2c(c1C)C(=O)CC(c1cccc(OC)c1)C2 (configuration not stated)	?	0.92µM	0.73µM	?
CCN(CC)S(=O)(=O)c1ccc2c(c1)N(CC(=O)N1CCN(c3cccc(C)c3)C(C)C1)C(=O)CO2 (configuration not stated)	.	/	/	.
Nc1nc2ccccc2n1/N=C/c1ccc(Br)cc1	9.2µM	.	.	.
COc1ccc2nc(NCc3ccccc3)[nH]c2c1	?	?	?	9.2µM
CCc1ccc(-c2cc(C)no2)cc1S(=O)(=O)N1CCN(c2ccc(F)cc2)CC1	12µM	.	.	?
Cn1c(N)c(C(=O)COC(=O)c2ccc(Cl)c(S(=O)(=O)N3CCCCC3)c2)c(=O)n(C)c1=O	21µM	.	.	.
O=C(Nc1ccc2c(c1)OCO2)c1ccc(Br)c(S(=O)(=O)N2CCCC2)c1	5.2µM	.	.	?
Cn1c(CN2CCCCC2)nc2cc(NC(=O)c3ccccc3)ccc21	8.2µM	.	.	.
CC(CNC(=O)Cn1ccc2cc(S(=O)(=O)N3CCCCC3)ccc21)c1ccccc1 (configuration not stated)	.	/	/	.
COc1ccc(Cl)cc1NS(=O)(=O)c1ccc2[nH]c3c(c2c1)CCCC3	.	/	/	.
CCOc1ccc2c(c1)sc1nc(=O)n(-c3ccc(Cl)c(Cl)c3)c(=O)n12	.	/	/	.
SMILES	KB-V1 cytotox	HT1080 IDH1KD tx	HT1080-NT tox	KB-3-1 tox
Cc1cccc(N2CCN(C(=O)c3c(-c4ccccc4)noc3C)CC2)c1C	3.7µM	1.3µM	1.2µM	?
Cn1c(=O)n(CCc2ccccc2)c(=O)c2c1nc1n2CCCN1Cc1ccccc1	21µM	.[9.24 µM]	.	.
COc1ccc(-c2oc(NC(=O)CSc3nncn3C)c(C#N)c2-c2ccc(OC)cc2)cc1	.	16.4µM	?	?
CCCc1nc2ccccc2c(C(=O)OCC(=O)N2CCc3ccccc32)c1CC	6.5µM	.	.	?
CCOCCCn1c(SCC(=O)Nc2ccc(F)cc2)nc2c(sc3ccccc32)c1=O	?	/	/	.
COc1cc2c(NC3CCN(C)CC3)nc(N3CCCCC3)nc2cc1OCCOCCN(C)C	.	/	/	.
Cc1cc(C(=O)COC(=O)c2n[nH]c3ccccc23)c(C)n1C	.	.	.	.
COc1ccc(/C=C2\CCC(C3CCCC3)C2=O)cc1Cn1nc(C)cc1C (configuration not stated)	?	.	.	.
CCOc1ccc(NS(=O)(=O)c2ccc3[nH]cc(C(=O)N(C)C4CCCCC4)c(=O)c3c2)cc1	?	/	/	.
NC(N)=N/N=C/c1ccc(Cl)c(Cl)c1	21µM	?	?	16µM
NC(N)=N/N=C/c1cc([N+](=O)[O-])ccc1O	.	.	.	.
Cc1ccc(C)c(CN2C(=O)c3ccccc3S(=O)c3ccc(C(=O)N4CCN(c5ccccn5)CC4)cc32)c1 (configuration not stated)	?	.	?	10µM
Cn1c(Cn2c(=O)sc3ccccc32)nnc1SCC(=O)N1CCN(c2ccccc2)CC1	.	.	.	.
CCOc1ccc(-n2c(SCC(=O)Nc3ccc(CC)cc3)nc3c(oc4ccccc43)c2=O)cc1	.	/	/	.
NC(CSC(c1ccccc1)(c1ccccc1)c1ccc2c(c1)OCO2)C(=O)O (configuration not stated)	.	18.4µM	11.6µM	.
CCC(C(=O)Nc1cc(-c2nc3cccnc3s2)ccc1C)c1ccccc1 (configuration not stated)	.	/	/	.
CCCc1cc(=O)[nH]c(SCC(=O)Nc2sc(C(N)=O)c(C)c2C(=O)OCCOC)n1	?	2.59µM	2.31µM	8.2µM
COc1cccc(/C=N/Nc2nc(Nc3ccc([N+](=O)[O-])cc3)nc(N3CCCC3)n2)c1O	?	3.26µM	9.2µM	16.4µM
CC(=O)Nc1cc([N+](=O)[O-])cc(NC(C)=O)c1NC(C)=O	.	/	/	.
COc1cc(Cl)c(C)cc1NC(=O)CCc1c(C)nc2c3cccnc3nn2c1C	.	/	/	.
C=C(C)Cn1c(SCC(=O)Nc2cccc(Cl)c2)nc2sc3c(c2c1=O)CCCC3	.	/	/	.
CS(=O)(=O)N(CC(=O)N/N=C/c1cc2c(cc1Br)OCO2)c1ccccc1Br	18.4µM	.	.	?
CCC(=O)N1CCN(c2ccc(Cl)cc2NC(=O)Cc2ccc(Cl)cc2)CC1	3.66µM	?	.	.
CCOC(=O)c1c(C)[nH]c(C)c1S(=O)(=O)N1CCCC(C(=O)N2CCN(c3cccc(Cl)c3)CC2)C1 (configuration not stated)	.	/	/	?
CCCN1CNc2c(c(=O)[nH]c(=S)n2CCc2ccccn2)C1	/	.	.	/
c1ccc(CNc2nc3ccccc3[nH]2)cc1	.	.[9.24 µM]	?	.
C=C1C=C(C)n2ncc(C(=O)Nc3cccc4cnccc34)c2N1	.	/	/	?
O=S(=O)(c1ccc(Br)cc1)N1CCn2cccc2C1c1ccc(Br)cc1 (configuration not stated)	.	/	/	.
CCOc1cc(C(=O)Nc2ccc(-c3nc4ccccc4s3)cc2Cl)cc(OCC)c1OCC	.	/	/	.

Screens: PubChem, National Center for Advancing Translational Sciences (NCATS)
